High-throughput results as filed in PubChem.
EPAC1 ag: EPAC1 (human) agonism. AID 720707. EPAC1 agonist qHTS, biochemical assay; response scale: 100% = response to 6.5 mM cAMP. Potency, µM (top dose mostly 154 µM), usual class: activators. O95398. 0.073% of 360,000 active; also: nearly all actives have a fitted effect of over 60% in size
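Fluorescent GDP-exchange assay: 100 nM EPAC1 with 250 nM Rap1B preloaded with BODIPY-GDP and 50 uM GDP; compounds tested as concentration series, 5 min at room temperature, then read every 5 min for 30 min (ex 480/em 540 nm); normalized to 6.5 mM cAMP.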
EPAC1 antag: blocks human EPAC1 exchange factor | AID 720709 | O95398 | 0.14% of 360,000 active | EPAC1 GEF assay, Rap1b-BODIPY-GDP exchange fluorescence | Potency, µM (top dose mostly 115 µM), most hits filed as inhibitors; also: nearly all actives have a fitted effect of over 50% in size
ALOX12 inh: inhibitors of human 12S-lipoxygenase ALOX12; Potency, µM (titrated, usually from 108 µM), usual class: inhibitors; purified 12hLO, xylenol orange hydroperoxide absorbance; P18054; 1.1% of 580,000 active; AID 1671190
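Hydroperoxide product was detected by ferrous iron/xylenol orange as the 573 to 405 nm absorbance ratio. Arachidonic acid at 40 uM (final) was turned over for 30 min at room temperature by 150 nM human 12hLO, pH 7.0 Hepes buffer, after 15 min compound preincubation.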
USP1-UAF1 inh: USP1/UAF1 (human) deubiquitinase inhibition | O94782 | recombinant USP1/UAF1, Ub-Rhodamine cleavage fluorescence | Potency, µM (highest dose often 57.1 µM), usual class: inhibitors | 0.23% of 390,000 active; also: nearly all actives have a fitted effect of over 60% in size
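USP1/UAF1 complex (1 nM) preincubated 15 min at room temperature with compound, then Ub-Rho substrate (150 nM final) added. Kinetic fluorescence at 480/540 nm over 6 reads at 60 s intervals; 50 mM HEPES pH 7.8, 0.5 mM EDTA, 0.1 mg/ml BSA, 1 mM TCEP, 0.01% Tween-20.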
EPAC2 agonist: agonists of human EPAC2 (RAPGEF4). Potency, µM (highest dose often 154 µM), hits mostly activators. Q8WZA2. 0.079% of 360,000 active. AID 720711. EPAC2 activation, biochemical qHTS; response scale: 100% = 6.5 mM cAMP response; also: nearly all actives have a fitted effect of over 50% in size
Target sequence (Q8WZA2 whole entry, looked up): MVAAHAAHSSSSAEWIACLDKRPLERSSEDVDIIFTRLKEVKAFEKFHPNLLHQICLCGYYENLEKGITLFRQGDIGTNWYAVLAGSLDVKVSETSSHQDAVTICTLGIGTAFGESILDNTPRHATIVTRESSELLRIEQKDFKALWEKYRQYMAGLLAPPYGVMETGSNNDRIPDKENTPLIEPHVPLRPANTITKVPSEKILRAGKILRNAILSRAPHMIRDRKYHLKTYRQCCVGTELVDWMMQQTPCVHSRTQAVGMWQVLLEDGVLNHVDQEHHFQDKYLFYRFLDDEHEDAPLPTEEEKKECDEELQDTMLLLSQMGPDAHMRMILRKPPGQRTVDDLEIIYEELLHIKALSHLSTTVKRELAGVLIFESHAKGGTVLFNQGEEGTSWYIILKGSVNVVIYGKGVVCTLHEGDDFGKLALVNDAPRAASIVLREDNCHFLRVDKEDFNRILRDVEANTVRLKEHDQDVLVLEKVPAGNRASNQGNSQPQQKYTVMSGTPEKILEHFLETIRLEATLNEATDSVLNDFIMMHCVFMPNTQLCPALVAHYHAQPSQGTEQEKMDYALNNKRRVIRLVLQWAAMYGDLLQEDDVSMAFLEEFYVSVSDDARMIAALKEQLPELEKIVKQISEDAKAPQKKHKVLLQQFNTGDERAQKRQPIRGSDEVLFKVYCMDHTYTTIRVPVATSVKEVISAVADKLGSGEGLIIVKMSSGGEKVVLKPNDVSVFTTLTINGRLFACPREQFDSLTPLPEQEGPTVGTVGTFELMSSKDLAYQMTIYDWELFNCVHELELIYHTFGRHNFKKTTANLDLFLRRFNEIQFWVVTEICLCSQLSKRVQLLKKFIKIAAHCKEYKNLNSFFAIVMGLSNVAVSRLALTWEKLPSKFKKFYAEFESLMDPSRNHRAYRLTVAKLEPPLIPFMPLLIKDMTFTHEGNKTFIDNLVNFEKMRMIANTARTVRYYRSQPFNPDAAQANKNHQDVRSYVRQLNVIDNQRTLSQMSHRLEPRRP
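Nucleotide exchange monitored as fluorescence drop when BODIPY-GDP leaves Rap1B. Reaction: 100 nM EPAC2, 250 nM RAP1B-BODIPY-GDP, 50 uM GDP, room temperature, kinetic read over 30 min. Activity expressed relative to 6.5 mM cAMP.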
EPAC2 antag: blocks human EPAC2 exchange factor. Potency, µM (doses to about 114 µM), actives largely listed as inhibitors. AID 720708. 0.18% of 360,000 active. Q8WZA2. EPAC2 GEF exchange of Rap1B-BODIPY-GDP, fluorescence; also: nearly all actives have a fitted effect of over 45% in size
Hits are given with their value; . = inactive; ? = inconclusive; / = no result shown; ! = a repeat was not active; [ ] = remark or other dose. Hits are enriched below; roughly 1.3% of the tested compounds scored in any of these assays. Calls follow the shape of the dose curve; as a rule, active = well fitted curve in the direction sought with a large enough effect; inconclusive = small, poorly fitted or top-dose-only effect, or another doubt; inactive = no such curve, though single readings can be large; an effect the other way counts as inactive or inconclusive.

SMILES | EPAC1 ag | EPAC1 antag | ALOX12 inh | USP1-UAF1 inh | EPAC2 agonist | EPAC2 antag
Cc1ccc(CCN2CCC3(Cc4ccccc4CNC3=O)C2)cc1 (centres undefined) | / | / | 13µM | / | / | /
Clc1ccc(N2CCN(Cc3ccco3)CC2)cc1 | . | . | 0.63µM | . | . | .
Cc1ccc(N2C(=O)/C(=C/c3ccco3)SC2=S)cc1 | . | . | 17.8µM | . | . | .
O=C1OC(c2ccc3ccccc3c2O)(c2ccc3ccccc3c2O)c2ccccc21 | . | 56.2µM | 6.31µM | ? | . | .
CN1C(=O)/C(=C/c2coc3ccc(O)cc3c2=O)SC1=S | . | . | . | . | . | .
O=C(Nc1ccccc1N1CCCCCC1)c1cncc(Br)c1 | / | / | . | / | / | /
S=c1nc(-c2cccc(Cl)c2)[nH][nH]1 | . | . | ? | . | . | .
CCN(CC)c1ccc(SS(=O)(=O)O)cc1 | . | . | 25µM! | ? | ? | .
CCc1ccc(-c2cc(C(F)(F)F)on2)cc1S(=O)(=O)NCc1ccc(OC)cc1 | / | / | . | / | / | /
CCOC(=O)c1cc2cc(C(C)C)ccc2[nH]1 | / | / | . | / | / | /
CCC(C)NC(=O)CS(=O)(=O)Cc1cc(C)no1 (centres undefined) | / | / | . | / | / | /
O=c1[nH]c(=O)n(CCc2ccccc2)c2nccc(-c3ccc(F)cc3)c12 | / | / | . | / | / | /
Cc1ccn2c(-c3csc(NCc4ccccc4)n3)c(C)nc2c1 | . | . | 11µM | . | . | ?
COC(=O)c1ccc(COc2ccccc2/C=N/Nc2cccc(C(=O)O)c2)cc1 | . | . | ? | ? | . | .
O=c1cc(CO)oc(CN2CCN(c3cccc(C(F)(F)F)c3)CC2)c1O | . | . | 1.41µM | . | . | .
CSc1ccc(/C=N/Nc2cccc(Cl)c2)cc1 | / | / | 1.41µM | / | / | /
CCNC(=S)N/N=C/c1cccc(OCc2c(F)cccc2Cl)c1 | . | . | 40µM | . | . | .
O=C1[C@H]2[C@@H](c3ccccc3)N[C@]3(CCCN(Cc4ccc(Cl)cc4)C3=O)[C@H]2C(=O)N1Cc1ccccc1 | . | . | 7.9µM | . | . | .
Cc1ccc(C(=O)NC(Nc2cc(C)ccc2C)C(Cl)(Cl)Cl)cc1 (centres undefined) | / | / | . | / | / | /
CC1C(=O)Nc2ccc(-c3csc(NC4CCCC4)n3)cc21 (centres undefined) | / | / | 16µM | / | / | /
COC(=O)c1ccc(CSc2ccc3nnc(-c4cccc(F)c4)n3n2)o1 | . | . | 28.2µM | . | . | ?
NC(=O)c1cc[n+](CC2=C(C(=O)O)N3C(=O)[C@@H](NC(=O)C(c4ccccc4)S(=O)(=O)[O-])[C@H]3SC2)cc1 (some centres undefined) | . | . | / | 35.5µM | . | .
CCCCN(Cc1ccccc1)c1ccc(NS(=O)(=O)c2ccc(F)cc2)cc1C(=O)O | / | / | 4µM | / | / | /
Cc1noc2c(-c3cccnc3NCCCn3ccnc3)cc(-c3ccccc3)nc12 | / | / | . | / | / | /
COC(=O)C1=C(C)N(Cc2ccc(Br)cc2)C(=S)NC1c1ccc(F)cc1 (centres undefined) | / | / | 39.8µM | / | / | /
SMILES | EPAC1 ag | EPAC1 antag | ALOX12 inh | USP1-UAF1 inh | EPAC2 agonist | EPAC2 antag
CCCCCOc1ccc(/C=c2\sc3nc(=O)c(-c4ccccc4)nn3c2=O)cc1OC | . | . | . | . | . | .
C/C(=N\NC(=O)c1ccc(C(C)(C)C)cc1)c1ccc(C)cc1 | / | / | . | / | / | /
NS(=O)(=O)c1ccc(CCNC(=O)CSc2ccccc2)cc1 | . | . | . | . | . | .
COc1ccc(C(=O)Nc2cc(C)c(O)c(-c3nc4ccccc4o3)c2)cc1 | / | / | . | / | / | /
CCOc1ccc(CN2CCC3(Cc4ccccc4CNC3=O)C2)cc1 (centres undefined) | / | / | .[6.33 µM] | / | / | /
CCCCc1nc(SCCOC)c2c(=O)n(C)c(=O)n(C)c2n1 | . | . | . | . | . | 18µM
O=C(Nc1ccc(O)c(-c2nc3ccccc3o2)c1)c1cccc(F)c1 | / | / | . | / | / | /
Cn1c(=O)c2c(nc(Nc3cccc(Cl)c3)n2CC(=O)O)n(C)c1=O | / | / | . | / | / | /
CC(=O)Oc1oc(-c2ccccc2)nc1C=Nc1ccc(N(C)C)cc1 | . | . | . | 25µM | . | .
CCc1c(C)sc(NC(=O)C2CC2)c1C#N | / | / | 28µM | / | / | /
Oc1c(Br)cc(Br)cc1C=NCc1ccc(F)cc1 | . | . | 39.8µM | ? | . | ?
CN(C)c1cccc(-c2cnc(Nc3cccnc3)c3c2CCO3)c1 | / | / | . | / | / | /
CC(NC(=O)COc1ccccc1-c1ccccc1)c1ccccc1 (centres undefined) | . | . | . | . | . | 40µM
Cc1nnc(SCC(=O)Nc2cc(S(=O)(=O)N3CCOCC3)ccc2C)s1 | . | . | . | . | . | .
NC(=S)NN=C1c2ccccc2-c2ccccc21 | . | . | 35.5µM | . | . | .
O=C(N/N=C/c1ccccc1O)c1cccc(C(F)(F)F)c1 | . | 7.9µM | . | . | . | .
CCc1c(-c2ccc(Cl)cc2)ncn1Cc1cccc(-c2ccccc2)c1 | . | . | 8.91µM | / | . | .
O=C(NC(=S)Nc1ccc(N2CCOCC2)cc1)c1ccccc1 | . | . | ? | . | . | .
COc1ccc2cc(CNc3ccc(C)cc3)c(=O)n(CC(=O)Nc3ccc(C)cc3C)c2c1 | / | / | 7.94µM | / | / | /
CCN(c1ccccc1)S(=O)(=O)c1ccc(N2CCN(c3ccc(O)cc3)CC2)nc1 | . | . | 20µM | ? | . | .
COc1cc(CN(C(=O)c2ccc3c(c2)NC(=O)C(C)S3)C2CC2)ccc1OC(F)F (centres undefined) | / | / | . | / | / | /
NS(=O)(=O)c1ccc(NC(=S)Nc2ccn(Cc3cccc4ccccc34)n2)cc1 | . | ? | 22µM | ? | . | .
Cc1[nH]c2ccc(C(=O)OC(C)C(=O)N(C)C3CCCCC3)cc2c1C (centres undefined) | . | . | . | . | . | .
O=C(NCC1OCCc2ccccc21)c1cccc(Br)c1 (centres undefined) | / | / | . | / | / | /
O=C1NCc2ccccc2CC12CCN(Cc1ccc(O)cc1)C2 (centres undefined) | / | / | . | / | / | /
SMILES | EPAC1 ag | EPAC1 antag | ALOX12 inh | USP1-UAF1 inh | EPAC2 agonist | EPAC2 antag
COc1cccc(OCCn2cc(C(C)=O)c3ccccc32)c1 | . | . | 25µM | . | . | .
COc1ccc2c(c1)CSC(c1ccccc1)C2=O (centres undefined) | . | . | 35µM | . | . | ?
CCOC(=O)[C@H]1[C@H]2COc3ccc(C)cc3[C@@H]2N2C(=O)c3ccc(C)cc3NC(=O)[C@@]12C | ? | . | ? | . | 79.4µM | .
CC(=O)c1c(C)[nH]c(C(=O)/C(C#N)=C\c2ccc(F)cc2)c1C | / | / | 35µM | / | / | /
O=C(Nc1ccccc1)c1cc(S(=O)(=O)N2CCOCC2)ccc1F | / | / | . | / | / | /
O=C(/C=C/C(=O)c1ccc(Cl)cc1)c1ccccc1 | / | / | 2.51µM | / | / | /
